Most compounds without a hit are left out; they make up all but 2.9% or so of the library.
p53null 39C kill = qHTS Screen for Compounds that Selectively Target Cancer Cells with p53 Mutations: Cytotoxicity of p53 Null Cells at the Nonpermissive Temperature; Potency, µM (series often up to 46.1 µM), inactives show at the highest dose activity, negative = cell killing, usual class: cytotoxic; AID 904, 2007; H1299 p53-null (neo) cells, 39C, ATPlite viability, 24 h; 55,000 tested, 0.97% active;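 note: potency is the fitted concentration of half-maximal effect; 0% = DMSO only and -100% = full killing by 100 µM tamoxifen; nearly all actives have a fitted effect of over 50% in size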
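ATP-luminescence viability readout (ATPlite, 20 min RT) after 24 hr compound treatment at 39C of H1299-neo or H1299-p53A138V cells; titration up to 46 uM; normalized to DMSO and 100 uM tamoxifen; Hill-fit AC50.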
FH mod = Identification of activators of human fumarate hydratase by quantitative high-throughput screening; Fumarate hydratase, mitochondrial (Homo sapiens), P07954; FH coupled MDH/diaphorase resazurin fluorescence, 15 min; Potency, µM (doses to about 79.9 µM), without a hit: at the top dose activity change, negative = inhibition, hits mostly inhibitors; 54,000 tested, 0.22% active; AID 1347055, 2019; note: potency is the fitted concentration of half-maximal effect; % is set by controls: 0 for no effect and ±100 for the full control effect; the screen sought activators but most active calls are inhibition curves; nearly all actives have a fitted effect of over 45% in size
DRV1 agonist = qHTS for Agonists of Human Resolvin D1 Receptor DRV1; activation, % at 76.9 µM; 48,000 tested, 2.5% active; CHO-K1 GPR32 beta-arrestin PathHunter luminescence, 90 min; zero percent set by DMSO-only wells;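 active = activation of at least 60% and not above a set upper limit, about 1 call in 100 departs from these limits; inconclusive = activation of 40% to 60%, or above that upper limit; inactive = activation under 40%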; note: 0% is about no effect
Target sequence (O75388 whole entry, looked up): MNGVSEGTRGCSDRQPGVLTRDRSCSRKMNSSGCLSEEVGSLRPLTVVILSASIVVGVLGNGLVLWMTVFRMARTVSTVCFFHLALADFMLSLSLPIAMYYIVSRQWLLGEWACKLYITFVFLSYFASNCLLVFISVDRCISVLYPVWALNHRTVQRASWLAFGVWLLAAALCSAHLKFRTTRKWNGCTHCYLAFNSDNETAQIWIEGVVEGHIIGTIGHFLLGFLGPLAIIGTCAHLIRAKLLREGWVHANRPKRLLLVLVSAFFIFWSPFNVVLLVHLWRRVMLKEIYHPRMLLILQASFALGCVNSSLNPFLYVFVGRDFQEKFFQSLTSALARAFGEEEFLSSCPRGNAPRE
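Readings come from a cell-based beta-arrestin complementation format: CHO-K1 GPR32 stable cells (2,500/well) treated 90 min with compounds, then beta-Gal substrate added for 1 h before chemiluminescence imaging.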
p53null 32C tox = qHTS Screen for Compounds that Selectively Target Cancer Cells with p53 Mutations: Cytotoxicity of p53 Null Cells at the Permissive Temperature; AID 903, 2007; H1299-neo p53 null cells, ATP luminescence, 24 h, 32C; Potency, µM (titrated, usually from 46.1 µM), inactives show top-dose activity change, negative = cytotoxicity, hits mostly cytotoxic; 55,000 tested, 0.62% active;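 note: potency is the fitted concentration of half-maximal effect; 0% = DMSO only and -100% = full killing by 100 µM tamoxifen; nearly all actives have a fitted effect of over 55% in size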
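Overnight 37C seeding (600 cells/well) of H1299-neo preceded a 24 hr, 32C exposure to compounds up to 46 uM. ATP levels, read by luminescence after 20 min at RT, indicated surviving cells.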
* hit, by the source's call; ? = inconclusive; . = no result shown; [ ] = remark or other dose. Unless noted, calls come from the whole dose curve; as a rule, active = well fitted curve in the direction sought with a large enough effect; inconclusive = small, poorly fitted or top-dose-only effect, or another doubt; inactive = no such curve, though single readings can be large; an effect the other way counts as inactive or inconclusive.

SMILES	p53null 39C kill	FH mod	DRV1 agonist	p53null 32C tox
C=CCC1=C(C)C(OC(=O)C2C(C=C(C)C)C2(C)C)CC1=O (configuration not stated)	.	-5%	74*	.
CCOC(=O)c1ccc(N2C(=O)c3n[nH]c(-c4cccs4)c3C2c2ccc(C(C)(C)C)cc2)cc1 (configuration not stated)	?	?	-4	33%
Cc1cccc(NC(=O)NC2N=C(c3ccccc3)c3ccccc3N(CC(=O)c3ccccc3C)C2=O)c1 (configuration not stated)	.	4%	.	.
Cc1cccc(CN2CC=C(c3noc(CCC(=O)Nc4ccc(C)c(F)c4)n3)CC2)c1	0%	?	94*	-4%
COc1ccc2nc(N3CCN(C(=O)CS(=O)(=O)c4ccc(C)cc4)CC3)sc2c1	85%	-27%	36	10µM*
C[C@]12CCC(=O)C=C1CC[C@@H]1[C@H]3CC[C@](C)(O)[C@@]3(C)CC[C@@H]12	.	7%	106*	.
C[C@]12Cc3cn[nH]c3C[C@@H]1CC[C@@H]1[C@H]2CC[C@@]2(C)[C@H]1CC[C@]2(C)O	.	3%[53.3 µM]	.	.
CC(C)=CC1C(C(=O)OCc2cccc(Oc3ccccc3)c2)C1(C)C (configuration not stated)	.	-8%[53.3 µM]	0	.
C[C@]12CC[C@H](O)CC1=CC[C@@H]1[C@@H]2CC[C@]2(C)C(=O)CC[C@@H]12	.	-1%	73*	.
CC(C)(O)/C=C/C(=O)[C@](C)(O)[C@H]1[C@H](O)C[C@@]2(C)[C@@H]3CC=C4[C@@H](C=C(O)C(=O)C4(C)C)[C@]3(C)C(=O)C[C@]12C	.	13%[13.5 µM]	.	.
CC(=O)O[C@@H]1[C@H]2CC[C@H]3[C@@](C)(O)[C@@H]4C[C@H](O)C(C)(C)[C@@]4(O)[C@H](O)C[C@@]13C[C@@]2(C)O	.	-3%[53.3 µM]	.	.
C[C@]12Cc3nonc3C[C@@H]1CC[C@@H]1[C@@H]2CC[C@@]2(C)[C@H]1CC[C@]2(C)O	.	-11%[53.3 µM]	65*	.
CCOC(C(=O)OCCN(C)C)(c1ccccc1)c1ccccc1	.	-3%[53.3 µM]	-9	.
CCC1NC(=O)C2C(Cl)C(Cl)CN2C(=O)C(CC)NC(=O)CC(c2ccccc2)NC(=O)C(CO)NC1=O (configuration not stated)	.	-6%[53.3 µM]	.	.
COc1ccc(NC(=O)CCc2nc(C3=CCN(Cc4cccc(Cl)c4)CC3)no2)cc1OC	17%	?	94*	3%
CN1C[C@@H]2CN(c3ccc(-c4ccccc4)nn3)C[C@@H]2C1	.	-3%	.	.
CCOC(=O)c1ccc(N2C(=O)c3n[nH]c(-c4cccs4)c3C2c2ccc(Cl)cc2Cl)cc1 (configuration not stated)	18µM*	-20%	-1	?
Cc1ccc2oc(=O)c(-c3nc4ccc(C)cc4[nH]3)cc2c1	20µM*	-14%	-1	-29%
Nc1c(C(=O)Nc2ccc(Cl)cc2)sc2nc3c(cc12)N1CCC3CC1	-19%	-3%	77*	-23%
CC(=O)N1N=C(c2ccc(N)cc2)c2cc3c(cc2C[C@H]1C)OCO3	.	1%	.	.
NC(=O)CI	.	25µM*	-10	.
FC(F)(F)c1cccc(C2=CCN(CCc3ccc4ccccc4c3)CC2)c1	.	-1%[53.3 µM]	100*	.
CC(=O)O[C@H]1CC[C@@]2(CI)C(=CC[C@@H]3[C@@H]2CC[C@]2(C)C(=O)CC[C@@H]32)C1	.	5%	.	.
Cc1cccn2c(=O)cc(COc3cccc(NC(=O)COc4ccc(F)cc4)c3)nc12	13µM*	-13%	-10	13µM*
C[C@]12CC[C@H]3[C@@H](CCC4=CC(=O)CC[C@@H]43)[C@@H]1CC[C@@H]2OC(=O)CCc1ccco1	.	-4%[53.3 µM]	119*	.
CCC(COC(=O)c1cc(OC)c(OC)c(OC)c1)(c1ccccc1)N(C)C (configuration not stated)	.	-2%[53.3 µM]	97*	.
Nc1c(C(=O)Nc2ccc(Cl)c(C(F)(F)F)c2)sc2nc3c(cc12)N1CCC3CC1	-27%	-20%	?	?
C[C@]12CC[C@H](O[C@@H]3O[C@H](CO)[C@@H](O)[C@H](O)[C@H]3O)CC1CC[C@@H]1C2CC[C@]2(C)[C@@H](C3=CC(=O)OC3)CC[C@]12O (some centres not stated)	.	2%[53.3 µM]	.	.
COc1ccc(NC(=O)CCc2nc(C3=CCN(Cc4cccc(Cl)c4)CC3)no2)c(OC)c1	11%	-26%	27	15%
CO[C@@H]1C[C@H](O[C@H]2CC[C@@]3(C)C(CCC4C3CC[C@]3(C)[C@@H](C5=CC(=O)OC5)[C@@H](OC(C)=O)CC43O)C2)O[C@H](C)[C@@H]1O[C@H]1O[C@H](CO[C@@H]2O[C@H](CO)[C@@H](O)[C@H](O)[C@H]2O)[C@@H](O)[C@H](O)[C@H]1O (some centres not stated)	.	3%[20.6 µM]	.	.
